The panel holds about 83,000 compounds, 20% with a hit somewhere; the sample as a whole holds those more often.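 Single-dose data. Exposure time 48 hours. Values below 10 considered active.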 Values without a mark were called inactive. Active and inactive are the calls of the source.
These molecules were tested on U251 CNS (assay: NCI-60 one-dose screen, 48 h (100 = growth as untreated, 0 = no growth, -100 = all killed)). Conditions: 10 µM unless noted.

First: CNCc1cccc2c1OCCOCCOCCN(CCN1CCOCC1)S(=O)(=O)c1ccc(cc1)-c1cnc(N)c(n1)C(=O)N2
Second: O=c1nc(-c2ccccc2)c2cc(-c3ccc(N4CCCC4)nc3)ccc2[nH]1
The growth of the first is lower: 53.8% for the first, 67.5% for the second.

Going from `Cc1cc(C)c(NC(=O)c2sc3nc4c(cc3c2N)CCCCCC4)c(C)c1` to `Nc1c(C(=O)Nc2ccccn2)sc2nc3c(cc12)CCCCCC3`, the growth falls from 35.3% to 16%.

Compared with `O=C1NN(c2ccccc2)C(c2ccc3c(c2)OCO3)N2CCC[C@@H]12` (some centres not stated), `CCC1S/C(=N\N=C(/C)c2ccc[nH]2)N(c2ccccc2)C1=O` (configuration not stated) is higher in growth: 95.1% for the first, 108% for the second.

Going from `C=C1C(=O)O[C@H]2[C@H]1CC/C(COC(=O)CCCCCCCCC(=O)OC/C1=C/CC[C@@]3(C)O[C@H]3[C@H]3OC(=O)C(=C)[C@@H]3CC1)=C\CC[C@@]1(C)O[C@@H]21` to `C=C1C(=O)O[C@H]2[C@H]1CC/C(COC(=O)CCCCCCC(=O)OC/C1=C/CC[C@@]3(C)O[C@H]3[C@H]3OC(=O)C(=C)[C@@H]3CC1)=C\CC[C@@]1(C)O[C@@H]21`, the growth rises from 12.1% to 44.1%.

Going from `COc1ccc(C2N(c3cc(OC)c(OC)c(OC)c3)C(=O)C2(F)F)cc1F` (configuration not stated) to `COc1ccc(C2C(c3ccccc3)C(=O)N2c2cc(OC)c(OC)c(OC)c2)cc1I` (configuration not stated), the growth falls from 41.6% to 15.4%.

Going from `O=C(Nc1nc(-c2ccccc2)cs1)c1cc(-c2ccc(Br)cc2)nc2ccccc12` to `COC(=O)c1ccc(NC(=O)CSc2nc(-c3ccc(F)cc3)nc3ccccc23)cc1`, the growth rises from 42% to 63.1%.

First: C=C1C(=O)O[C@H]2[C@H]1CCC(/C=N/c1ncc(Br)cc1N)=C\CC[C@@]1(C)O[C@@H]21
Second: C[C@]12CC[C@@H]3c4ccc(O)cc4CC[C@H]3[C@@H]1C[C@H](O)C2
The growth of the first is lower: 47.9% for the first, 63.3% for the second.

Going from `O=[N+]([O-])c1cccc(CN(Cc2cccc([N+](=O)[O-])c2O)c2ccccc2)c1O` to `COc1ccc(C2=NN(c3ccc(S(N)(=O)=O)cc3)C(c3ccc(Cl)cc3)C2)c(O)c1` (configuration not stated), the growth falls from 85.4% to 57.7%.

Going from `COCCOCCOCc1n(Cc2ccc3ccccc3c2)c2ccccc2[n+]1Cc1ccc2ccccc2c1` to `COc1ccc2nc(-c3ccc(OC)c(OC)c3)cc(-c3nnc(SCC(=O)Nc4ccc(/C(C)=N\O)cc4)n3-c3ccccc3)c2c1`, the growth rises from 12.4% to 78.3%.

Going from `COc1ccc(C(=O)c2cc(F)c(F)c(OC)c2F)cc1OC(=O)CCl` to `CC(C)(C#N)c1cc(F)cc(C(=O)Nc2cc(Nc3ncccc3-c3ncnc4nc[nH]c34)ccc2F)c1`, the growth rises from 31.3% to 40.7%.

First: Nc1cccc(C(=O)Nc2ccc3c(O)c(N=Nc4ccc(N=Nc5ccc(S(=O)(=O)O)cc5)cc4)c(S(=O)(=O)O)cc3c2)c1
Second: FC(F)(F)c1ccc2c(Nc3cccc(C4CC(c5ccccc5)=NN4c4ccc(Cl)cc4)c3)ccnc2c1 (configuration not stated)
The growth of the first is higher: 109% for the first, 29.3% for the second.

Going from `O=C(Nc1ccccc1)NS(=O)(=O)c1c[nH]c(=S)[nH]c1=O` to `CCCCC(=O)Nc1c(C(=O)Nc2ccccc2)sc2nc3c(cc12)C(OC(=O)CCCC)CCC3` (configuration not stated), the growth falls from 93.3% to 79.8%.

Compared with `COc1c(O)cc2oc3cc(O[C@@H]4OC(C)[C@@H](O)[C@H](O)C4O)c(CC=C(C)C)c(O)c3c(=O)c2c1CC=C(C)C` (some centres not stated), `Cn1cc(-c2ccc3c(c2)ncn3-c2ccc(CC(=O)Nc3cc(C(C)(C)C)on3)cc2)cn1` is lower in growth: 86.6% for the first, 31.3% for the second.

Going from `O=C(CCCC(=O)Nc1ccc(-n2nnc3cc(Cl)c(Cl)cc32)cc1)Nc1ccc(-n2nnc3cc(Cl)c(Cl)cc32)cc1` to `Cc1cccc(C)c1Nc1nnc(-c2ccc(F)cc2)o1`, the growth rises from 28.7% to 104%.

First: CC(=O)Nc1nc2c(c(N)c1C#N)C(c1cccc(Cl)c1)C1=C(CCCC1=O)N2c1sc2c(c1C#N)CCCC2 (configuration not stated)
Second: C#Cc1ccccc1NC(=O)c1sc2nc3c(cc2c1N)CCCCCC3
The growth of the first is higher: 42.3% for the first, 23.4% for the second.

Compared with `C=C(C)[C@@H]1CC[C@]2(C(=O)N3CCN(C)CC3)CC[C@]3(C)[C@H](CC[C@@H]4[C@@]5(C)C/C(=C/c6ccco6)C(=O)C(C)(C)[C@@H]5CC[C@]43C)[C@@H]12`, `C#CC[C@@H]1C[C@]2(C)[C@H]3CC[C@@H]4[C@H]5[C@H](C(=C)C)CC[C@]5(C(=O)O)CC[C@@]4(C)[C@]3(C)CC[C@H]2C(C)(C)[C@H]1O` is lower in growth: 60.9% for the first, 26.3% for the second.

`Cc1ccc(-c2nc(C#N)c(S(=O)(=O)N(C)CCO)o2)cc1` was tested, and the growth was 83.7%.

In the case of `Cc1cnc(-c2ccc(-c3ccc(NC(=O)Nc4c(F)cc(F)cc4F)cc3F)c3c2C(=O)NC3)[nH]1`, the growth is reported as 8.19% (active).
In the case of `COc1ccc2nc3c(n2c1)C(=O)C(=O)c1ccccc1-3`, the growth is reported as -59.4% (active).
In the case of `CC(C)CSc1nc(Nc2ccccc2)c(C#N)c(-c2ccc(F)cc2)n1`, the growth is reported as -32.5% (active).
`CC(=O)ON1CCCC(P(=O)(OCOC(=O)C(C)(C)C)OCOC(=O)C(C)(C)C)C1=O` (configuration not stated) was tested, and the growth was -8.95% (active).

Source: PubChem BioAssay (NCI)
